Values joined by “and” are separate entries in the source; they are usually repeats but may differ in a detail not shown here. Identical values can stand only once. Inconclusive results are not listed. Active and inactive are the calls of the source. Unless noted, calls follow the shape of the dose curve; as a rule, active = well fitted curve in the direction sought with a large enough effect; inconclusive = small, poorly fitted or top-dose-only effect, or another doubt; inactive = no such curve, though single readings can be large; an effect the other way counts as inactive or inconclusive.
Experiments:
[1] = biological target: Glucocorticoid receptor (Homo sapiens) (UniProt P04150); assay: GR-GFP Redistribution (AID 450;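 active = compounds whose dose series gives a full or clear partial fitted curve of increased nuclear translocation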; also: potency is read from the fitted curve at half-maximal effect); conditions: U2OS GR-GFP nuclear translocation, laser cytometry, 2 h
Sequence of Glucocorticoid receptor (Homo sapiens) (P04150 whole entry, looked up, the tested form may be a part): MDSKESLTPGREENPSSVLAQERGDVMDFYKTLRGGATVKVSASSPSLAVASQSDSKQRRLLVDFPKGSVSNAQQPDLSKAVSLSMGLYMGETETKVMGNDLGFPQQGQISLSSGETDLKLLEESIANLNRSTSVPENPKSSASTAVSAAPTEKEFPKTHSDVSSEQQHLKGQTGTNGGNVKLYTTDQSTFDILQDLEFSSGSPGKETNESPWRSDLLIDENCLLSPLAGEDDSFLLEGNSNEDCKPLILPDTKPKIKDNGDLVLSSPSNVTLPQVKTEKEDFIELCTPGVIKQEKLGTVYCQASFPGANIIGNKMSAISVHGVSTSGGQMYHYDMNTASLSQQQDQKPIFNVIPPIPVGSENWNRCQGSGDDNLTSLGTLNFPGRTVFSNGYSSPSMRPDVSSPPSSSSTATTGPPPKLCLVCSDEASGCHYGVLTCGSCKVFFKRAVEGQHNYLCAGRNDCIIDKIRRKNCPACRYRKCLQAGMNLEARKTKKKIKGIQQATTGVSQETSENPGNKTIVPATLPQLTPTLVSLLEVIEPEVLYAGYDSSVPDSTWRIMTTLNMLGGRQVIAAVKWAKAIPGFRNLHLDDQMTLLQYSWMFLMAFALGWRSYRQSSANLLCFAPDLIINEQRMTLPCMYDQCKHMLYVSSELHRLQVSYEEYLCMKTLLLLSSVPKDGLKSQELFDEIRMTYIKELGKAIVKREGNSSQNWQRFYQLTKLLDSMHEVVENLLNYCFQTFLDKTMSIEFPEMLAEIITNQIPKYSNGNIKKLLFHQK

[2] = biological target: Glucocorticoid receptor (Homo sapiens) (UniProt P04150); assay: GR-EFC Redistribution (AID 451; calls by dose curve; also: potency is read from the fitted curve at half-maximal effect); conditions: CHO-K1 GR-EFC translocation, beta-gal luminescence, 2 h
Procedure, shortened: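 CHO-K1 cells stably expressing nuclear-localized β-gal enzyme acceptor and GR fused C-terminally to the enzyme donor fragment; ligand-driven nuclear translocation restores β-gal by complementation. Compounds titrated up to 46 uM final, 2 h at 37 °C; luminescence read.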

[3] = biological target: Mitogen-activated protein kinase 10 (Mus musculus) (UniProt Q61831); assay: JNK3 AlphaScreen Assay (AID 530; active = well fitted curve in either direction with a large enough effect, not every such curve was filed as active;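 also: kinase came from lysate of stimulated human HepG2 cells; signal reports phosphorylation of biotinylated GST-cJun 1-79 at Ser73 with 10 µM ATP; % is scaled to controls: 0 for no effect and ±100 for the full control effect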); conditions: JNK3 lysate, c-Jun phosphorylation; series mostly up to 57.1 µM
Procedure, shortened: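 Biotinylated GST-cJun(1-79) served as substrate for JNK3 in HepG2 lysates stimulated with IL-1beta and TNF-alpha. ATP was 10 uM final, pH 7.6. Ser73 phosphorylation was quantified by AlphaScreen (680 nm excitation).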

[4] = biological target: 3',5'-cyclic-AMP phosphodiesterase 4B (Homo sapiens) (UniProt Q07343); assay: qHTS Assay for Inhibitors of PDE-IV (AID 607; active = well fitted activation curve with a large enough effect in the main read-out, with a control signal flat, not every such curve was filed as active; also: % of control where 0% means no effect); conditions: HEK293 ACTOne CNG channel cells, membrane potential fluorescence; series mostly up to 22.9 µM
Sequence of 3',5'-cyclic-AMP phosphodiesterase 4B (Homo sapiens) (Q07343 whole entry, looked up): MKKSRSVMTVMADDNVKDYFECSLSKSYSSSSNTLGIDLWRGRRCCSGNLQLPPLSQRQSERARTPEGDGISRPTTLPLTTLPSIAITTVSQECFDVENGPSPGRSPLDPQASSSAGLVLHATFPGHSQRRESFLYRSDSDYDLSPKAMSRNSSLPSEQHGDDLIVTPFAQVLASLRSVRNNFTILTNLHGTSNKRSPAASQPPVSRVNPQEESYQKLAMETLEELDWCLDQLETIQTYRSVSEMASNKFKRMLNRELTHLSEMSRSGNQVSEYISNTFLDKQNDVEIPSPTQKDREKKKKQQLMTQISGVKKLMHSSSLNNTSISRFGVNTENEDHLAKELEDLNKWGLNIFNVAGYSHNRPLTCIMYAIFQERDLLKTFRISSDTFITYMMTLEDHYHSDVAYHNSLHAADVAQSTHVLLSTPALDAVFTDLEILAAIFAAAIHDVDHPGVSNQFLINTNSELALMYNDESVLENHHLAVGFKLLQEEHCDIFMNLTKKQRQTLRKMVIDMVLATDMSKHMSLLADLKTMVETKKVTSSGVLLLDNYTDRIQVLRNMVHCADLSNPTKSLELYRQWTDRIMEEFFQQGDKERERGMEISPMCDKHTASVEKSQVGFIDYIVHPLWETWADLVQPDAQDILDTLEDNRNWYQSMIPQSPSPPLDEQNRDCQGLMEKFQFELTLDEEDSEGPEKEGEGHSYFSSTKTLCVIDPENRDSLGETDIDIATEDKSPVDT
Procedure, shortened: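 Live HEK293 cells with a modified cyclic nucleotide-gated (CNG) channel report intracellular cAMP via membrane-potential dye fluorescence (ex 535/em 590 nm). Endogenous PDE-IV was targeted. Compounds were tested at up to 22.9 uM final; RO 20-1724 100 uM served as control.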

[5] = Cell Viability - N2a (AID 540); conditions: N2a mouse neuroblastoma cell viability; activity change, negative = cytotoxicity: at 92.2 µM (top of the series); also: nearly all actives have a fitted effect of over 45% in size; also: potency is read from the fitted curve at half-maximal effect;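 as to activity change, negative = cytotoxicity: plate controls were DMSO alone for no effect and tamoxifen control for full effect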
Procedure, shortened: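 N2a mouse neuroblastoma, 1500 cells/well, 5 hr settle; compound 40 hr, 37 °C; CellTiter-Glo 20 min RT; luminescence; Hill-fit AC50.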

[6] = Cell Viability - HUV-EC-C (AID 542); conditions: HUV-EC-C endothelial cell viability, qHTS; series mostly up to 92.2 µM;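 also: cells exposed to compound for 40 hours; nearly all actives have a fitted effect of over 35% in size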; also: potency is read from the fitted curve at half-maximal effect; as to activity change, negative = cytotoxicity: % is scaled to controls: 0 for no effect and ±100 for the full control effect
Procedure, shortened: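 Luminescent ATP read-out (CellTiter-Glo, 20 min room temperature) after 40 hr compound treatment of HUV-EC-C cells at 37 °C. Concentration-response data fitted with the standard Hill equation to give AC50; tamoxifen and doxorubicin served as positive controls.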

[7] = Cell Viability - H-4-II-E (AID 543); conditions: H-4-II-E rat hepatoma viability; series mostly up to 92.2 µM;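 also: cells exposed to compound for 40 hours; nearly all actives have a fitted effect of over 35% in size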; also: potency is read from the fitted curve at half-maximal effect
Procedure, shortened: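 qHTS, rat hepatoma H-4-II-E, 1500 cells/well; 40 hr compound exposure, 37 °C; CellTiter-Glo ATP luminescence after 20 min RT; AC50 by standard Hill fit.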

[8] = Cell Viability - SH-SY5Y (AID 544); conditions: SH-SY5Y neuroblastoma cell viability; series mostly up to 92.2 µM;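 also: potency is read from the fitted curve at half-maximal effect; cells exposed to compound for 40 hours; nearly all actives have a fitted effect of over 55% in size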
Procedure, shortened: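 SH-SY5Y, 1500 cells/well, 5 hr pre-incubation 37 °C; cpd 40 hr 37 °C; CellTiter-Glo 20 min RT; luminescence (ATP) read. qHTS concentration-response, Hill fit → AC50. Tamoxifen, doxorubicin as positive controls.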

[9] = Cell Viability - Renal Proximal Tubule (AID 545); conditions: renal proximal tubule cells viability; series mostly up to 91.7 µM;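 also: cells exposed to compound for 40 hours; nearly all actives have a fitted effect of over 40% in size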; also: potency is read from the fitted curve at half-maximal effect;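 as to activity change, negative = cytotoxicity: 0% = DMSO only and -100% = 100 µM tamoxifen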
Procedure, shortened: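 Luminescent ATP signal (CellTiter-Glo) served as the viability read-out after 40 hr compound exposure of freshly isolated rat proximal tubule cells at 37 °C. Concentration-dependent ATP loss was fitted with the Hill equation to give AC50.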

[10] = Cell Viability - Mesenchymal (AID 546); conditions: mesenchymal cells viability, qHTS; activity change, negative = cytotoxicity: at 91.7 µM (top of the series);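 also: cells exposed to compound for 40 hours before reading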; also: potency is read from the fitted curve at half-maximal effect;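 as to activity change, negative = cytotoxicity: 0% = DMSO only and -100% = 100 µM tamoxifen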
Procedure, shortened: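 In this qHTS cytotoxicity format, glomerulus-derived human mesenchymal kidney cells received compound for 40 hr, then luciferase-based ATP quantitation. Concentration-response data were fitted with the Hill equation.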

[11] = Cellular Toxicity (caspase-3) HepG2 (AID 654); conditions: HepG2 caspase-3 activation, luminescence; series mostly up to 92.2 µM;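 also: cells exposed to compound for 16 hours before reading; 0% = DMSO alone and 100% = caspase signal from 100 µM tamoxifen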
Procedure, shortened: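 Luminescent Caspase-Glo 3/7 readout after 16 hr compound exposure of human hepatocellular carcinoma HepG2 cells at 37 °C; qHTS concentration-response, normalized DMSO = 0%, 100 uM tamoxifen = 100%; AC50 by standard Hill equation.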

[12] = Cellular Toxicity (caspase-3) Jurkat (AID 655); conditions: Jurkat caspase-3 activation, luminescence; series mostly up to 92.2 µM;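 also: cells exposed to compound for 16 h at 37 °C before reading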; also: potency is read from the fitted curve at half-maximal effect
Procedure, shortened: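 5000 Jurkat cells/well; compound 16 hr, 37 °C; Caspase-Glo 3/7 added, 20 min RT; luminescence read. Norm: DMSO = 0%, tamoxifen 100 uM = 100%. AC50, Hill model.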

[13] = Cellular Toxicity (caspase-3) HUV-EC-C (AID 656); conditions: HUV-EC-C cells, caspase-3 activation (apoptosis), vehicle = 0, 100 µM tamoxifen = 100%; series mostly up to 92.2 µM;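 also: 0% = DMSO basal and 100% = 100 µM tamoxifen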
Procedure, shortened: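 qHTS; HUV-EC-C, 1000 cells/well; 5 hr settle, 16 hr cmpd, 37°C; Caspase-Glo 3/7, 20 min RT; luminescence. Norm: DMSO = 0%, tamoxifen 100 uM = 100%. Hill-fit AC50.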

[14] = Cellular Toxicity (caspase-3) SHSY5Y (AID 657); conditions: SH-SY5Y caspase-3 activation; series mostly up to 91.7 µM;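 also: cells exposed to compound for 16 hours at 37 °C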
Procedure, shortened: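 qHTS, SH-SY5Y, 1500 cells/well, 5 h pre-incubation 37 °C; compound 16 h 37 °C; Caspase-Glo 3/7 1 h RT; luminescence. Norm.: DMSO = 0, 10 uM staurosporine = 100%. Hill fit → AC50.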

[15] = Cellular Toxicity (caspase-3) BJ (AID 658); conditions: BJ fibroblasts, luminescence, normalized: DMSO 0%, staurosporine 100%; series mostly up to 91.7 µM;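 also: cells exposed to compound for 16 hours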
Procedure, shortened: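 Plated BJ cells (1000/well) rested 5 hr, received compound for 16 hr at 37 °C, then Caspase-Glo 3/7 reagent for 1 hr at room temperature before luminescence reading.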

[16] = Cellular Toxicity (caspase-3) MRC-5 (AID 659); conditions: MRC-5 cells, luminescence, normalized: DMSO 0%, 10 µM staurosporine 100%; series mostly up to 91.7 µM
Procedure, shortened: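 Apoptosis readout in MRC-5 cells: luciferase light generated after caspase 3/7 cleaves a peptide-aminoluciferin substrate, measured post 16 hr compound incubation at 37 °C.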

[17] = Cellular Toxicity (caspase-3) Mesangial (AID 660); conditions: mesangial cells; Potency: caspase-3 activation; series mostly up to 91.7 µM;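 also: combined caspase 3 and 7 activity read by Caspase-Glo luminescence; cells exposed to compound for 16 h before the caspase read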; also: potency is read from the fitted curve at half-maximal effect
Procedure, shortened: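 Luminescent Caspase-Glo 3/7 readout (aminoluciferin substrate cleavage, 20 min RT) after 16 h compound exposure at 37 °C of normal human mesangial cells. Signal increase normalized between DMSO basal and 100 uM tamoxifen; Hill-equation AC50.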

[18] = Cellular Toxicity (caspase-3) SK-N-SH (AID 661); conditions: SK-N-SH caspase-3 activation, qHTS; series mostly up to 91.7 µM;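 also: cells exposed to compound for 16 hours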
Procedure, shortened: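 Luminescent Caspase-Glo 3/7 read-out after 16 hr compound exposure of SK-N-SH neuroblastoma cells at 37 °C. Signal increase normalized to DMSO (basal) and 10 uM staurosporine (100%); AC50 from Hill equation fits of qHTS concentration-response data.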

[19] = Cellular Toxicity (caspase-3) H-4-II-E (AID 663); conditions: H-4-II-E rat hepatoma; Potency: caspase-3 activation; series mostly up to 92.2 µM;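 also: cells exposed to compound for 16 hr before readout; 0% = DMSO basal and 100% = 100 µM tamoxifen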
Procedure, shortened: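 Caspase 3/7 activation measured in H-4-II-E cells in complete culture medium after 16 hr treatment at 37 °C, using luciferase-coupled substrate readout; AC50 values come from Hill-equation fits of normalized concentration-response data.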

[20] = Cell Viability - NIH 3T3 (AID 541); conditions: NIH 3T3 cell viability, qHTS; activity change, negative = cytotoxicity: at 92.2 µM (top of the series);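 also: potency is read from the fitted curve at half-maximal effect; cells exposed to compound for 40 hours; nearly all actives have a fitted effect of over 25% in size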
Procedure, shortened: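 qHTS format; 40 hr compound exposure, 37 °C; CellTiter-Glo luminescence (cellular ATP) read-out after 20 min at RT. Decrease in ATP = cytotoxicity; AC50 from standard Hill fit.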

C[N+]1(C)[C@@H]2CC[C@H]1CC(OC(=O)C(CO)c1ccccc1)C2 (some centres undefined)
inactive: Potency [1] > 20.6 µM

c1ccc2nc(N3CCNCC3)ccc2c1
inactive: Potency [1] > 46 µM and > 20.6 µM | Potency [2] > 46 µM and > 20.6 µM | outcome [3] | outcome [4]

O=C(O)c1nn(Cc2ccc(Cl)cc2Cl)c2ccccc12
inactive: Potency [1] > 46 µM | Potency [2] > 46 µM | outcome [3] | outcome [4]

COc1ccc(C(=O)N2CCCC2=O)cc1
inactive: Potency [1] > 46 µM and > 20.6 µM | Potency [2] > 46 µM | outcome [3] | outcome [4]

Oc1ccc2[nH]cc(CCCCN3CC=C(c4ccccc4)CC3)c2c1
inactive: Potency [1] > 46 µM | Potency [2] > 46 µM | outcome [4]

COc1ccc(CN2CCNCC2)c(OC)c1OC
inactive: Potency [1] > 20.6 µM | Potency [2] > 20.6 µM | outcome [3] | outcome [4]

NC(=O)CN1CCCC1=O
inactive: Potency [1] > 46 µM and > 20.6 µM | Potency [2] > 46 µM and > 20.6 µM | outcome [3] | outcome [4]

O=C(CCCN1CCC(n2c(=O)[nH]c3ccccc32)CC1)c1ccc(F)cc1
inactive: Potency [1] > 20.6 µM | Potency [2] > 20.6 µM | outcome [3] | outcome [4]

CN(C)C(=S)SSC(=S)N(C)C
active: Potency [5] 5.01 µM | Potency [6] 15.8 µM | Potency [7] 3.98 µM | Potency [8] 0.0158 µM | Potency [9] 20 µM | activity change, negative = cytotoxicity [10] -103% | Potency [12] 0.0631 µM | Potency [17] 0.398 µM
inactive: outcome [3] | Potency [11] | outcome [13] | Potency [14] | outcome [15] | outcome [16] | Potency [18] | Potency [19]

COP(=O)(OC)C(O)C(Cl)(Cl)Cl (centres undefined)
inactive: Potency [1] > 20.6 µM

COP(=O)(OC)OC=C(Cl)Cl
inactive: outcome [3] | Potency [5] | Potency [6] | Potency [7] | Potency [9] | Potency [10] | Potency [11] | Potency [12] | outcome [13] | Potency [14] | outcome [15] | outcome [16] | Potency [17] | Potency [18] | Potency [19]
active: Potency [20] 12.6 µM | Potency [8] 15.8 µM

COC(=O)C1=CCCN(C)C1
inactive: Potency [1] > 46 µM and > 20.6 µM | Potency [2] > 46 µM and > 20.6 µM | outcome [3] | outcome [4]

OC(c1ccccc1)(c1ccccc1)C1CCNCC1
inactive: Potency [1] > 20.6 µM | Potency [2] > 20.6 µM | outcome [3] | outcome [4]

C[C@H](N)[C@H](O)c1ccc(O)c(O)c1
inactive: outcome [3] | outcome [4]

CC[n+]1c(-c2ccccc2)c2cc(N)ccc2c2ccc(N)cc21
inactive: Potency [11] | Potency [12] | outcome [13] | Potency [14] | outcome [15] | outcome [16] | Potency [17] | Potency [18] | Potency [19]
active: activity change, negative = cytotoxicity [5] -81.5% | Potency [10] 31.6 µM

Cc1ccc(O)cc1
inactive: outcome [3]

Source: PubChem BioAssay (NCATS)
